Experimental data reported in paper PMC11062922 (Nature Chemical Biology, 2023).
Like-named read-outs stand apart in the source and are kept apart here.

Assays:
Set-up in all cases: species or system human, MV4-11 + K-562 + COLO205 + SK-N-BE2 + OVCAR-8
ACVR1B = conditions: read-out: apparent Kd, compound concentrations: 100 nM and 1000 nM (sheet 'Samples'), n = 1
ACVR1 = conditions: read-out: apparent Kd, compound concentrations: 100 nM and 1000 nM (sheet 'Samples'), n = 1
CSK = conditions: read-out: apparent Kd, compound concentrations: 100 nM and 1000 nM (sheet 'Samples'), n = 1
EPHA1 = conditions: read-out: apparent Kd, compound concentrations: 100 nM and 1000 nM (sheet 'Samples'), n = 1
SIK2 = conditions: read-out: apparent Kd, compound concentrations: 100 nM and 1000 nM (sheet 'Samples'), n = 1
ZAK = conditions: read-out: apparent Kd, compound concentrations: 100 nM and 1000 nM (sheet 'Samples'), n = 1
DYRK1A = conditions: read-out: apparent Kd, compound concentrations: 100 nM and 1000 nM (sheet 'Samples'), n = 1
DDR1 = conditions: read-out: apparent Kd; compound concentrations:100 nM and 1000 nM (sheet 'Samples'); n = 1
EGFR = conditions: read-out: apparent Kd, n = 1
FLT3 = conditions: read-out: apparent Kd, n = 1
FRK = conditions: read-out: apparent Kd, compound concentrations: 100 nM and 1000 nM (sheet 'Samples'), n = 1
ACAD11 = conditions: read-out: apparent Kd; compound concentrations: 100 nM and 1000 nM (sheet 'Samples'), CATDS: 8.0770900756938508E-3; n = 1
CDKL5 = conditions: read-out: apparent Kd; compound concentrations: 100 nM and 1000 nM (sheet 'Samples'), CATDS: 6.9445234986253998E-3; n = 1
GSK3A = conditions: read-out: apparent Kd; compound concentrations: 100 nM and 1000 nM (sheet 'Samples'), CATDS: 2.0180819092640301E-2; n = 1
GSK3B = conditions: read-out: apparent Kd; compound concentrations: 100 nM and 1000 nM (sheet 'Samples'), CATDS: 1.6634751009670601E-2; n = 1
LYN = conditions: read-out: apparent Kd; compound concentrations: 100 nM and 1000 nM (sheet 'Samples'), CATDS: 9.9981449743306808E-3; n = 1
SRC = conditions: read-out: apparent Kd; compound concentrations: 100 nM and 1000 nM (sheet 'Samples'), CATDS: 1.3307336951607501E-2; n = 1
TNK2 = conditions: read-out: apparent Kd; compound concentrations: 100 nM and 1000 nM (sheet 'Samples'), CATDS: 1.95530569334194E-2; n = 1
[1] = compound concentrations:100 nM and 1000 nM (sheet 'Samples')

## COc1cc(Nc2ccnc3cc(-c4ccncc4)ccc23)cc(OC)c1OC.Cl [GW494610A]
ACVR1B; CATDS: 6.2055393770244598E-2
  potency estimated from few doses: 76.5 nM
ACVR1; CATDS: 8.6839126385756693E-2
  potency estimated from few doses: 38.3 nM
CSK; CATDS: 2.2928225838280001E-2
  potency estimated from few doses: 1390 nM
EPHA1; CATDS: 0.10844818822907799
  potency estimated from few doses: 25.4 nM
SIK2; CATDS: 2.3854628716910201E-2
  potency estimated from few doses: 1170 nM

## CCc1nc(-c2cccc(N(C)S(=O)(=O)c3ccccc3)c2)c(-c2ccnc(Nc3ccc(N4CCN(C(C)=O)CC4)nc3)n2)s1 [GSK1645895A]
ZAK; CATDS: 0.12983068767625999
  potency estimated from few doses: 2300 nM

## COc1ccccc1CNC1=NC(=O)/C(=C/c2ccc3ncccc3c2)S1 [RO4503315-000]
DYRK1A; CATDS: 8.6327639243549595E-2
  potency estimated from few doses: 596 nM

## Cc1cccc(Nc2nc(NCCN)ncc2C(N)=O)c1 [GSK1292139B]
SIK2; CATDS: 8.4015516979832894E-2
  potency estimated from few doses: 925 nM

## CS(=O)(=O)Cc1ccc(Nc2nccc(-c3c(-c4cccc(NC(=O)C5CCCCC5)c4)nn4ncccc34)n2)cc1 [GSK350559A]
DDR1
  potency estimated from few doses: 401 nM
EGFR; [1]
  potency estimated from few doses: 1890 nM
FLT3; [1]
  potency estimated from few doses: 660 nM

## COc1ccc(-n2cnc3c(N)ncnc32)cc1 [SKF-97236]
FLT3; compound concentrations: 100 nM and 1000 nM (sheet 'Samples'), CATDS: 0.20462680651790399
  potency estimated from few doses: 598 nM

## CS(=O)(=O)CCNCc1ccc(-c2ccc3ncnc(Nc4ccc(OCc5cccc(F)c5)c(C(F)(F)F)c4)c3c2)o1 [GW576484X]
EGFR; compound concentrations: 100 nM and 1000 nM (sheet 'Samples'), CATDS: 4.6980711652152798E-2
  potency estimated from few doses: 2290 nM

## Cl.Oc1cccc(Nc2ccnc3cc(-c4ccncc4)ccc23)c1 [GW494601A]
ACVR1B; CATDS: 4.2820592961585899E-2
  potency estimated from few doses: 73.7 nM
ACVR1; CATDS: 4.3782572898148998E-2
  potency estimated from few doses: 69 nM
EPHA1; CATDS: 8.3232336419421196E-2
  potency estimated from few doses: 14.3 nM
FRK; CATDS: 2.21362656072501E-2
  potency estimated from few doses: 843 nM
SIK2; CATDS: 2.1329898966899598E-2
  potency estimated from few doses: 1020 nM
ZAK; CATDS: 1.9718010562251101E-2
  potency estimated from few doses: 1580 nM

## O=C1N=C(NCc2cccs2)SC1Cc1ccc2ncccc2c1 (stereo not shown) [RO4629078-000]
ACAD11
  potency estimated from few doses: 1250 nM
ACVR1; CATDS: 8.2545547739811299E-3
  potency estimated from few doses: 1160 nM
CDKL5
  potency estimated from few doses: 2320 nM
CSK; CATDS: 1.22881462523177E-2
  potency estimated from few doses: 419 nM
EPHA1; CATDS: 1.25959830755684E-2
  potency estimated from few doses: 398 nM
FLT3; compound concentrations: 100 nM and 1000 nM (sheet 'Samples'), CATDS: 7.9273479759833908E-3
  potency estimated from few doses: 1330 nM
FRK; CATDS: 9.6278136963786204E-3
  potency estimated from few doses: 738 nM
GSK3A
  potency estimated from few doses: 174 nM
GSK3B
  potency estimated from few doses: 238 nM
LYN
  potency estimated from few doses: 670 nM
SIK2; CATDS: 1.2411552216362301E-2
  potency estimated from few doses: 411 nM
SRC
  potency estimated from few doses: 357 nM
TNK2
  potency estimated from few doses: 183 nM

## O=C1N=C(NCCc2ccccc2F)S/C1=C\c1ccc2ncccc2c1 [RO4498483-000]
DYRK1A; CATDS: 8.8096211342070505E-2
  potency estimated from few doses: 883 nM
FLT3; compound concentrations: 100 nM and 1000 nM (sheet 'Samples'), CATDS: 7.3322298638159894E-2
  potency estimated from few doses: 1520 nM

## NC(=O)c1cccc(Nc2nccc(Nc3cccc4[nH]ncc34)n2)c1 [GW782612X]
ACVR1B; CATDS: 5.6390113546044701E-2
  potency estimated from few doses: 401 nM
ACVR1; CATDS: 0.10376431199902
  potency estimated from few doses: 122 nM
FRK; CATDS: 5.5821190853221701E-2
  potency estimated from few doses: 411 nM
